Assay results reported in PubChem BioAssay.

Assay: small molecules captured by biotinylated probe aFST – biochemical, small-molecule microarray, fluorescence 635/667, stem cell growth factor project, primary screen (AID 1086);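 note: score merges 667 nm fluorescence with signal-to-noise of each printed compound spot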
Conditions: higher = more signal

| SMILES | composite z-score |
| --- | --- |
| C[C@]1(C(=O)NCCN2CCOCC2)c2ccccc2C(=O)N(Cc2ccc(OC(F)(F)F)cc2)[C@H]1c1ccc(CO)cc1 | 0.045 |
| [N-]=[N+]=Nc1ccccc1[C@@H]1OC(c2ccc(OCCCO)cc2)=N[C@]1(CCS(=O)(=O)c1ccccc1)C(=O)NCCN1CCOCC1 | 0.925 |
| CC(C)CN1C(=O)[C@@]2(Cc3ccccc31)c1ccccc1C(=O)N(Cc1ccccc1C(F)(F)F)[C@H]2c1ccc(CO)cc1 | 0.0594 |
| C=CC[C@]1(C(=O)N(C)C)N=C(c2ccc(OCCCO)cc2)O[C@H]1c1ccccc1N=[N+]=[N-] | 1.87 |
| COc1cc2c(cc1OC)CN(C(=O)[C@H]1[C@@H]3C(=O)O[C@@H](c4ccccc4)[C@@H](c4ccccc4)N3[C@@H](c3ccc(OCCO)cc3)[C@]13C(=O)Nc1ccc(C#CC4(O)CCCCCC4)cc13)CC2 | 1.6 |
| COCCCNC(=O)[C@@H]1c2ccccc2C(=O)N(Cc2ccccc2C(F)(F)F)[C@H]1c1ccc(CO)cc1 | 0.0584 |
| C=CC[C@]12N=C(c3ccc(OCCCO)cc3)O[C@H]1c1ccccc1N(C)C2=O | 0.896 |
| CCCC[C@@H]1C[C@H]1[C@@H](NC(=O)c1cccnc1)c1ccc(-c2ccccc2)cc1 | -1.23 |
| C[C@@H]1ON(c2ccc(C(=O)OC(C)(C)C)cc2)[C@H](c2ccc(Br)cc2)[C@H]1C(=O)N1C(=O)OC[C@H]1Cc1ccccc1 | 0.492 |
| CC(C)CCC[C@@H](C)[C@H]1CC[C@@]2(C)C3=C(CC[C@]12C)[C@@]1(C)CC[C@H](OC(=O)c2ccc(Br)cc2)C(C)(C)C1CC3 (stereo partly specified) | 0.0941 |
| COc1cc2c(cc1O)C(C)N(Cc1cc3c(cc1Br)OCO3)CC2 (stereo unspecified) | -0.175 |
| COc1c(C)cc(-c2cc3c(c(Cc4ccccc4)n2)[Si](C(C)C)(C(C)C)OC3)cc1C | 0.335 |
| CN(C)CCCN1C(=O)[C@@]2(c3ccc([N+](=O)[O-])cc3)CC(=O)N(CC34CC5CC(CC(C5)C3)C4)[C@@H]2c2ccc(CO)cc21 | 0.0267 |
| CO[C@H]1O[C@H](CO)[C@@H](OC(=O)Nc2ccc(C(F)(F)F)cc2)[C@H](OC(=O)Nc2ccc3c(c2)OCO3)[C@H]1OC(=O)Nc1ccc2c(c1)OCO2 | 0.557 |
| NC(=O)NCC#Cc1ccc2c(c1)[C@]1(C(=O)N2)[C@H](C(=O)Nc2nc3ccccc3s2)[C@H]2C(=O)O[C@H](c3ccccc3)[C@H](c3ccccc3)N2[C@@H]1c1ccc(O)cc1 | 0.623 |
| COCCOC(=O)N1C(=O)[C@@]2(c3cc(C#CC4(O)CCCCCC4)ccc31)[C@H](C(=O)N1CCCCCCC1)[C@H]1C(=O)O[C@H](c3ccccc3)[C@H](c3ccccc3)N1[C@@H]2c1ccc(OCCO)cc1 | 3.29 |
| COC(=O)[C@@]1(Cc2ccccc2)[C@H]2c3cc(C(=O)N4CCCC4)[nH]c3C[C@H]2CN1C(=O)c1ccccc1 | 0.623 |
| CCOC(=O)[C@H]1C/C=C/C[C@H](C(=O)OCC)C(=O)O[C@H]2[C@@H](OC)O[C@H](CO)[C@@H](OC(=O)CCc3ccccc3)[C@@H]2OC1=O | -0.555 |

| SMILES | composite z-score |
| --- | --- |
| Cc1ccc(F)cc1S(=O)(=O)N[C@@H]1CCN(Cc2ccc(OC(C)C)cc2)C1 | -0.192 |
| COCCOC(=O)N1C(=O)[C@@]2(c3cc(C#CC4=CCCCC4)ccc31)[C@H](C(=O)N1CCN(c3ncccn3)CC1)[C@H]1C(=O)O[C@H](c3ccccc3)[C@H](c3ccccc3)N1[C@@H]2c1ccc(O)cc1 | 0.442 |
| COC(=O)C1(Cc2ccccc2)C=C2C(=C(C(C)C)C(=O)C2C)CN1 (stereo unspecified) | 1.24 |
| O=C1O[C@H](c2ccccc2)[C@H](c2ccccc2)N2[C@H]1[C@@H](C(=O)O)[C@]1(C(=O)Nc3ccccc31)[C@H]2c1ccc(O)cc1 | -0.388 |
| COc1ccc(NC(=O)O[C@H]2[C@H](OC(=O)Nc3ccc4c(c3)OCO4)[C@@H](OC(=O)Nc3ccc4c(c3)OCO4)[C@@H](OC)O[C@@H]2CO)cc1 | 0.4 |
| COc1c(C)cc(-c2cc3c(c(-c4ccccc4)n2)[Si](C(C)C)(C(C)C)OC3)cc1C | -0.205 |
| C[C@@H](OCc1ccccc1)C1NC(=O)[C@@]23C(=O)N[C@@H](Cc4ccccc4)C2[C@H](C)[C@@]2(C)O[C@H]2C3/C=C/C/C=C\CNC(=O)CNC1=O (stereo partly specified) | -0.294 |
| COc1ccc([Si](C)(C)[C@@H]2[C@@H](CC(=O)N3CCC[C@H]3CO)O[C@]3(C(=O)N(Cc4ccc(N5C(=O)c6cccc7cccc5c67)cc4)c4ccccc43)[C@H]2C)cc1 | 0.622 |
| CC1CC/C=C\[C@H]2OC34C=CCN(c5ccc6ccccc6c5)C(=O)[C@H]3N(C(CO)C(C)C)C(=O)[C@@H]4C2C(=O)O1 (stereo partly specified) | -0.25 |
| COCCOC(=O)N1C(=O)[C@@]2(c3cc(C#CCC(C(=O)OC)C(=O)OC)ccc31)[C@H](c1ccc(OCCO)cc1)N1[C@H](c3ccccc3)[C@H](c3ccccc3)OC(=O)[C@H]1[C@@H]2C(=O)N1CCN(c2ncccn2)CC1 | 0.789 |
| CCOC(=O)[C@H]1C/C=C/C[C@H](C(=O)OCC)C(=O)O[C@H]2[C@@H](OC)O[C@H](CO)[C@@H](OC(=O)Nc3ccc(OC)cc3)[C@@H]2OC1=O | 0.363 |
| O=C1O[C@@H](c2ccccc2)[C@@H](c2ccccc2)N2[C@@H](c3ccc(O)cc3)[C@]3(C(=O)Nc4ccc(C#CC5=CCCCC5)cc43)[C@@H](C(=O)N3CCN(c4ncccn4)CC3)[C@H]12 | 0.207 |
| CCCCN1CC=CC23O[C@@H]4/C=C\CCC(C)OC(=O)C4[C@H]2C(=O)N(CCCCCCO)[C@@H]3C1=O (stereo partly specified) | -0.213 |
| CCOC(=O)C[C@H]1[C@H](OC(=O)c2ccc(-c3ccccc3)cc2)[C@@H](NC(=O)c2ccc3ccccc3n2)c2cc(OCCCO)ccc2N1C(=O)c1ccccc1 | 0.579 |
| COc1ccc(NN2C(C(O)c3ccccn3)C=CC3C(=O)N(C4CCCCC4)C(=O)C32)cc1 (stereo unspecified) | 1.29 |
| COc1cc(OC)c(C(O)C2C=CC3C(=O)N(c4ccccc4)C(=O)C3N2Nc2ccc(C#N)cc2)cc1Br (stereo unspecified) | 1.73 |
| COc1ccc([Si](C)(C)[C@H]2[C@H](CCn3cc([C@H](O)c4ccccc4)nn3)O[C@@]3(C(=O)N(Cc4ccc(N5CCOC5=O)cc4)c4ccccc43)[C@@H]2C)cc1 | -0.757 |
| CCCCC(CC)C(O)C1C=CC2C(=O)N(c3ccccc3)C(=O)C2N1Nc1ccc([N+](=O)[O-])cc1 (stereo unspecified) | 1.1 |
